Measured values taken from ChEMBL document CHEMBL3433997, “St. Jude Leishmania screening dataset” (2016).

How the values were obtained:
Type in all cases: functional
[1] = target: Solute carrier family 2, facilitated glucose transporter member 1 (Homo sapiens) (UniProt P11166); assay: ST_JUDE_LEISH: Cytotoxicity at 2uM final concentration against transgenic Leishmania Mexicana promastigotes LmGLUT1 that are glucose transport deficient and complemented with the human glucose transporter GLUT1. Activity is measured by DNA content using SYBR green in vitro
Sequence of Solute carrier family 2, facilitated glucose transporter member 1 (Homo sapiens) (P11166 whole entry): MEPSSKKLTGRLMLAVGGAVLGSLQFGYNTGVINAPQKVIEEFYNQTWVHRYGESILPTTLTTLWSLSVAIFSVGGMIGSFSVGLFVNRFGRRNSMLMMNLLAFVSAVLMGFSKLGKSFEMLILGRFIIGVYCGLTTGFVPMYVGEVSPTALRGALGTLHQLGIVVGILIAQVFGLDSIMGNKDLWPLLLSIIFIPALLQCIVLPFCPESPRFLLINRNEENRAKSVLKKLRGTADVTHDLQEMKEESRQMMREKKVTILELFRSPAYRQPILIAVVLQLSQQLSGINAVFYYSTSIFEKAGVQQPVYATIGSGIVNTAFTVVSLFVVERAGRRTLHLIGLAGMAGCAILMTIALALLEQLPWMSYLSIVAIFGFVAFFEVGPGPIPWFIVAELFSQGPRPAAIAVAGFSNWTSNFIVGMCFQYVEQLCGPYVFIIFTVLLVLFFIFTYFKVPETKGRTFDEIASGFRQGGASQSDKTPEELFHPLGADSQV

[2] = target: Hexose transporter 1 (Plasmodium falciparum) (UniProt O97467); assay: ST_JUDE_LEISH: Cytotoxicity at 2uM final concentration against transgenic Leishmania Mexicana promastigotes LmPfHT that are glucose transport deficient and complemented with the Plasmodium falciparum hexose transporter. Activity is measured by DNA content using SYBR green in vitro
[3] = target: Glucose transporter (Leishmania mexicana) (UniProt O61059); assay: ST_JUDE_LEISH: Cytotoxicity at 2uM final concentration against transgenic Leishmania Mexicana promastigotes LmGT2 that are glucose transport deficient and complemented with the L. Mexicana glucose transporter 2. Activity is measured by DNA content using SYBR green in vitro

Row | SMILES | inhibition [1] [%] | inhibition [2] [%] | inhibition [3] [%]
1 | CN(C)c1ccc(C=C2SC(=N)N(c3nccs3)C2=O)cc1 | 3.25 | 5.28 | 4.86
2 | Cc1ccc(Cc2c(C)nc3nc(N)nc(N)c3c2C)cc1 | 69.9 | 73.4 | 54.4
3 | CCN(CC)CCOC(=O)c1ccc(NC(=O)c2cc(-c3ccc(C)cc3)nc3ccccc23)cc1 | 1.71 | 0.95 | 1.21
4 | COc1ccccc1C1CCN(C2CCC(NC(=O)/C=C/c3ccc(F)c(F)c3)CC2)CC1 (centres undefined) | -3.94 | -1.53 | -2.36
5 | CC(Cc1ccc(OCCCCOc2ccccc2)cc1)NCCc1ccc(Oc2ccccc2)cc1 (centres undefined) | 87.5 | 84.7 | 78.2
6 | CCOc1ccc(-c2nonc2NC(=O)c2ccc(F)cc2)cc1OCC | -2.77 | 2 | 1.5
7 | CCOc1cc(C(=O)NCCCN2CCCCC2C)ccc1-c1nc2cc(Cl)ccc2[nH]1 (centres undefined) | 2.37 | 2.23 | 0.87
8 | C=CCCCNCC(NCCCNc1cc(=O)c2ccccc2[nH]1)c1cc(Br)cc(Br)c1 (centres undefined) | -2.22 | -0.98 | 0.77
9 | N=c1sc2ccccc2n1CC(O)c1ccc(Cl)c(Cl)c1 (centres undefined) | -1.41 | 1.26 | 0.57
10 | Oc1ccc2ccccc2c1C=NNc1nc(=Nc2ccccc2)nc(N2CCOCC2)[nH]1 | 4.21 | 3.72 | 0.2
11 | CCCC(CNCc1cccc(I)c1)CNc1cc(=O)c2ccccc2[nH]1 (centres undefined) | 1.04 | 2.83 | 2.67
12 | Cc1cc(N[C@@H](Cc2ccccc2)C(=O)NCc2cccs2)nc(NCCc2ccccc2)n1 | 2.96 | 2.94 | -1.2
13 | Cc1cc(NC(=O)c2cccs2)ccc1OC1CCN(Cc2ccccc2)CC1 | 3.33 | 3.27 | 3.22
14 | CCC1(C)N=C(N)N=C(N)N1c1ccccc1 (centres undefined) | -3.49 | 0 | -3.1
15 | Cc1cnc(C(=O)Nc2cccc(-c3ccc(-c4nc5cc(F)ccc5[nH]4)cc3)c2)cn1 | 12.2 | 10 | 8.63
16 | Cc1ccc(CNC(=O)[C@H](CCCN)Nc2nc(Nc3ccccc3)ncc2C)cc1 | 1.37 | 0.93 | 1.15
17 | CCCCN1CCN(c2cc(NS(=O)(=O)c3cccc(C(=O)Nc4ccc(C(F)(F)F)cc4)c3)ccc2OC)CC1 | 0.33 | -1.12 | -1.22

Row | SMILES | inhibition [1] [%] | inhibition [2] [%] | inhibition [3] [%]
18 | CCNC1=NC2=C(CC(C(C)(C)C)CC2)C2(CCC(C(C)(C)C)CC2)S1 (centres undefined) | 4.57 | 4.3 | 1.15
19 | S=C(NCCCCCN1CCC(c2c[nH]c3ccccc23)CC1)Nc1ccc(Cl)c(Cl)c1 | 1.88 | 1.44 | 2.15
20 | O=C(Nc1cc(C(F)(F)F)cc(C(F)(F)F)c1)c1cc(C(F)(F)F)cc(C(F)(F)F)c1 | 0.3 | -0.43 | 1.06
21 | CCCC1(NC[C@@H](O)[C@H](Cc2ccccc2)NC(=O)c2cc(NCC)cc(N3CCCCS3(=O)=O)c2)CCC1 | 4.81 | 2.33 | 2.83
22 | CC1(C)CCCN(C(=O)c2cccc(-n3nc(-c4ccc(Cl)cc4)cc3N)c2)C1 | 2.79 | 1.98 | 2.07
23 | CC(C)CNCc1ccc(-c2cccc(CN(CCN(C)C)C(=O)NCCc3ccccc3)c2)cc1 | -0.22 | 1.83 | 0.23
24 | Oc1nc(Cc2ccccc2)nc2ccc(Cl)cc12 | 2.13 | 2.54 | 4.12
25 | O=C(/C=C/c1ccc(Cl)c(Cl)c1)NCCCCCN1CCC(NC(=O)Nc2ccc(C(F)(F)F)cc2)C1 (centres undefined) | -0.17 | -0.88 | -3.22
26 | CCCCCCN1CCCN(Cc2ccc(C(=O)Nc3ccc(CC)cc3)cc2)CC1 | 11.4 | 10.9 | 10.6
27 | CN1CCN(CCCN(Cc2csc(-c3ccc(CNCc4ccccc4)cc3)n2)S(=O)(=O)c2ccccc2)CC1 | 12.2 | 15.3 | 4.53
28 | N#Cc1ccc(N2CCN(Cc3cccc(-c4ccc(-c5nc6ccccc6[nH]5)cc4)c3)CC2)nc1 | 6.09 | 3.68 | -0.67
29 | c1ccc2[nH]c(-c3ccc(-c4ccc(CN5CCN(c6ccncc6)CC5)cc4)cc3)nc2c1 | 21.3 | 15.4 | 6.31
30 | Oc1ccc(CCNc2nc(N/N=C/C=C/c3ccc(Cl)cc3)nc(N3CCNCC3)n2)cc1 | 0.83 | 1.74 | 0.91
31 | O=C(Nc1cccc(CN2CCCN(Cc3cccc(Cl)c3)CC2)c1)c1ccc(Br)cc1 | 7.66 | 7.39 | 9.96
32 | Cn1c(/C=C/C(=O)NC2CCC(CCN3CCc4ccc(C#N)cc4CC3)CC2)cc2ccccc21 (centres undefined) | 2.51 | 4.9 | 3.48
33 | O=C(c1cccs1)N(Cc1cccc(-c2ccc(CNCCc3ccccc3)cc2)c1)C1CCN(Cc2ccccc2)CC1 | 9.9 | 7.55 | 9.34
